Compounds with a hit are over-represented: about 3.2% of the library has one in this group of screens.
FAK inh: blocks human focal adhesion kinase activity; biochemical FAK kinase activity assay; Q05397; 0.84% of 97,000 active; inhibition, %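 (tested at 7 µM)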; AID 727; in the data active means inhibition above about 19%
ERb SRC1 inh: blocks coactivator binding to human estrogen receptor beta; Q92731; TR-FRET ER-beta LBD / SRC1-Cy5 peptide binding; receptor agonist-loaded with 1 µM estradiol; inhibition, % at 25.6 µM; 1.3% of 86,000 active; AID 633;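 active means compounds whose percent inhibition of the receptor-coactivator binding signal exceeds about 50% in the single-dose screen, limit read from the data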
ERa coact pot: ER-alpha (human) coactivator binding potentiation; P03372; AID 639; coactivator binding (% of control), % at 25.6 µM; 1.3% of 86,000 active; TR-FRET ERalpha-LBD/SRC-Cy5 coactivator binding, 2 h; 100 = basal binding, no effect; in the data active means activity above about 200%;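 further: binding measured in presence of low estradiol as agonist stimulus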
Target sequence (P03372 whole entry, looked up, the tested form may be a part): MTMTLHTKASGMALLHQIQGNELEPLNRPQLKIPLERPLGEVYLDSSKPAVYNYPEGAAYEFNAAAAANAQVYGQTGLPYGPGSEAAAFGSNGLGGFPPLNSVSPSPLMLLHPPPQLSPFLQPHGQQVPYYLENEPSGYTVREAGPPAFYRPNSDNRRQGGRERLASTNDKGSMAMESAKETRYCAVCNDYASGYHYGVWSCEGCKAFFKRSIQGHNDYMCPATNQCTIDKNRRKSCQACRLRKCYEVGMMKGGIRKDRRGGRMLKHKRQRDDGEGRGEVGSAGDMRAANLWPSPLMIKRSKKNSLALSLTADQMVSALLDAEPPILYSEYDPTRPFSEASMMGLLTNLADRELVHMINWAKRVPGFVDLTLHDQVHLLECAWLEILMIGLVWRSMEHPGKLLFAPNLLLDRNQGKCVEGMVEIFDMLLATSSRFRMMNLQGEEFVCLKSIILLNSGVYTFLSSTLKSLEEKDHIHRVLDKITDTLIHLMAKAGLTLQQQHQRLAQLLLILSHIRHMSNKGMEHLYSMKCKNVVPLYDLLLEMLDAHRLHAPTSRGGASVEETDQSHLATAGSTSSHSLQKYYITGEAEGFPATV
ERa coact inh: blocks coactivator binding to human estrogen receptor alpha; inhibition, % at 25.6 µM; AID 629; TR-FRET ER-alpha LBD / SRC-1 peptide, estradiol-bound; P03372; 1.7% of 86,000 active; in the data active means inhibition above about 50%
Numbers stand for hits; [ ] = dose if it differs, or a comment.

O=C/C(=C\Nc1ccc(Cl)cn1)c1nc2ccccc2o1 was read as FAK inh inactive, ERb SRC1 inh inactive, ERa coact pot inactive and ERa coact inh 54[fluorescence artefact?].
Cc1ccccc1-c1nc(CS(=O)(=O)CC(=O)Nc2cc(F)ccc2F)c(C)o1 was read as ERb SRC1 inh inactive, ERa coact pot 743[fluorescence artefact?] and ERa coact inh inactive.
`COc1ccc2nc(COC(=O)c3ccco3)c(C(C)=O)[n+]([O-])c2c1` gave FAK inh inactive, ERb SRC1 inh inactive, ERa coact pot inactive and ERa coact inh inactive.
CCOC(=O)CSc1nnc(CNC(=O)c2cccs2)n1-c1cc(C)ccc1C was read as FAK inh inactive, ERb SRC1 inh inactive, ERa coact pot inactive and ERa coact inh inactive.
Screening O=C(CSc1nnc(-c2ccco2)n1-c1ccccc1)N1CCN(C(=O)c2ccco2)CC1 returned FAK inh inactive, ERb SRC1 inh inactive, ERa coact pot 521[fluorescence artefact?] and ERa coact inh inactive.
Cn1ccnc1SCC(=O)Nc1ccc2c(c1)COC2=O was read as FAK inh inactive, ERb SRC1 inh inactive, ERa coact pot inactive and ERa coact inh inactive.
CC(=O)Nc1nc(C(=O)Nc2c(C)n[nH]c2C)cs1 was read as FAK inh inactive, ERb SRC1 inh inactive, ERa coact pot inactive and ERa coact inh inactive.
`O=C/C(=C\Nc1ccc(Cl)cn1)c1nc2cc(Cl)ccc2o1` gave FAK inh inactive, ERb SRC1 inh 56[fluorescence artefact?], ERa coact pot inactive and ERa coact inh 88[fluorescence artefact?].
O=C(O)CCCNc1cc(N2CCC3(CC2)OCCO3)c2noc3c2c1C(=O)c1ccccc1-3 was read as FAK inh inactive, ERb SRC1 inh 88[fluorescence artefact?], ERa coact pot inactive and ERa coact inh inactive.
CC(C)NC(=S)N/N=C1\CCCCC1C1CCCCC1 (configuration not stated) was read as FAK inh inactive.
`Cc1ccc(Nc2nc(N)nc(CSc3nnnn3-c3ccccc3)n2)cc1` gave FAK inh inactive, ERb SRC1 inh inactive, ERa coact pot 218.5[fluorescence artefact?] and ERa coact inh 61.8[fluorescence artefact?].
Screening Cc1snc(S(=O)(=O)/C(C#N)=N/Nc2ccc(C(F)(F)F)cc2)c1C#N returned FAK inh inactive, ERb SRC1 inh inactive, ERa coact pot inactive and ERa coact inh inactive.
Cn1c(=O)[nH]c(=O)c2c1nc(CN1CCN(c3ccc(F)cc3)CC1)n2CCc1ccccc1 was read as FAK inh inactive, ERb SRC1 inh inactive, ERa coact pot 399[fluorescence artefact?] and ERa coact inh inactive.
`NC(=O)CC(c1ccccc1)c1ccco1` (configuration not stated) gave FAK inh inactive, ERb SRC1 inh inactive, ERa coact pot inactive and ERa coact inh inactive.
`Cc1cc(C)nc(-n2nc(C)c3c(=O)[nH]c(C(F)(F)F)nc32)n1` gave FAK inh inactive, ERb SRC1 inh inactive, ERa coact pot inactive and ERa coact inh inactive.
`Cc1ccc(S(=O)(=O)NCC(=O)OCC(=O)Nc2ncc(Cl)cc2Cl)cc1` gave FAK inh inactive, ERb SRC1 inh inactive, ERa coact pot inactive and ERa coact inh 57[fluorescence artefact?].
Screening Clc1cccc(-c2nn3c(-c4cccc(Cl)c4)nnc3s2)c1 returned ERb SRC1 inh inactive, ERa coact pot 296 and ERa coact inh inactive.
`CCOC(=O)c1c(C)oc2ccc(OCc3cc(C(=O)OC)oc3C)cc12` gave FAK inh inactive, ERb SRC1 inh inactive, ERa coact pot inactive and ERa coact inh inactive.
Screening Cc1cccc(-n2nnnc2SCC(=O)c2cc(C)n(Cc3ccco3)c2C)c1 returned FAK inh inactive, ERb SRC1 inh inactive, ERa coact pot inactive and ERa coact inh 89[fluorescence artefact?].
For COc1ccc(-c2nnc(-c3cccnc3)o2)cc1 the results were FAK inh inactive, ERb SRC1 inh inactive, ERa coact pot inactive and ERa coact inh inactive.
`CCOC(=O)c1ccc(NC(=O)CSc2nnc(COc3ccccc3)n2C)cc1` gave FAK inh inactive, ERb SRC1 inh inactive, ERa coact pot inactive and ERa coact inh inactive.
Cn1c(C(=O)NCCCN2CCCCCC2)cc2c(=O)n(C)c3ccccc3c21 was read as FAK inh inactive, ERb SRC1 inh inactive, ERa coact pot inactive and ERa coact inh 53[fluorescence artefact?].
Cn1c2ccccc2c(=O)c2c(=O)n(C3CCCCC3)c(-c3cccs3)nc21 was read as FAK inh inactive, ERb SRC1 inh inactive, ERa coact pot 436[fluorescence artefact?] and ERa coact inh inactive.
Screening Cc1ccc(-c2noc(CCC(=O)NCC3CCCO3)n2)cc1 (configuration not stated) returned FAK inh inactive, ERb SRC1 inh inactive, ERa coact pot inactive and ERa coact inh inactive.
O=C(NC1CCSC1=O)c1ccccc1 (configuration not stated) was read as FAK inh inactive, ERb SRC1 inh inactive, ERa coact pot inactive and ERa coact inh inactive.
Screening CC(C)CC(=O)NCCNC(=O)c1cc(OCC(F)(F)F)ccc1OCC(F)(F)F returned FAK inh inactive, ERb SRC1 inh inactive, ERa coact pot inactive and ERa coact inh inactive.
Screening CCC1(C)Cc2c(sc3c2c(=O)n(C)c2nnc(SCc4ccc5c(c4)OCO5)n32)CO1 (configuration not stated) returned FAK inh inactive, ERb SRC1 inh 69[fluorescence artefact?], ERa coact pot inactive and ERa coact inh 87[fluorescence artefact?].

High-throughput results as filed in PubChem BioAssay.
